According to PubChem BioAssay:
Records with an inconclusive call do not appear. Activity calls are given as the source filed them.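 How the source made its calls, unless noted: active means differentiation response of at least 50%, scaled between solvent and reference control, from cells with both markers; inactive means the rest.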

Columns and labels:
[1] = rapamycin-like changes in RPL19A-GFP expression – cell-based, S. cerevisiae, multiplex flow cytometry, primary screen (AID 1862; in the data active means percent of DMSO control GFP below about 86%;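 further: lower values mimic rapamycin by blocking the RPL19A rise seen in DMSO cells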); details: S. cerevisiae RPL19A-GFP strain, flow cytometry fluorescence, 3 h; at 10 µM; stronger effect = lower value
[2] = TOR pathway GLN3 branch reporter MEP2-GFP changes – S. cerevisiae, multiplex flow cytometry, primary screen (AID 1867;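 active means GFP response, as percent of the DMSO control, above the screen-wide mean plus 3 SD, about 139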;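 further: median GFP channel fluorescence of barcode-gated MEP2-GFP cells measured by flow cytometry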); details: S. cerevisiae MEP2-GFP strain, 3 h, at 10 µM, stronger effect = higher value, 100% means same as DMSO wells
[3] = TOR pathway RTG branch CIT2 reporter changes – S. cerevisiae, GFP fusion, multiplex flow cytometry, primary screen (AID 1870;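 active means percent response above a set limit, the screen-wide mean plus 3 SD, cut at about 130% in these data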;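 further: barcoded CIT2-GFP strain pooled with four other GFP strains with rapamycin as positive control; median GFP fluorescence per well over plate mean of DMSO wells so 100% = DMSO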); details: S. cerevisiae CIT2-GFP expression, 3 h, at 10 µM, stronger effect = higher value
[4] = TOR pathway LAP4-GFP level changes – S. cerevisiae, multiplex flow cytometry, primary screen (AID 1873;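 active means GFP signal, as percent of the solvent control, above the screen mean plus 3 SD, about 149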); details: S. cerevisiae LAP4-GFP expression, 3 h, at 10 µM, stronger effect = higher value
[5] = yeast AGP1-GFP level changes, GLN3 branch – cell-based, multiplex flow cytometry, S. cerevisiae, primary screen (AID 1887;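 active means GFP signal above the screen-wide mean plus 3 SD, that is over about 124.5% of the solvent control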;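 further: AGP1-GFP fusion strain of S. cerevisiae within a five-strain barcoded multiplex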); details: 3 h, at 10 µM, stronger effect = higher value
[6] = reduced mouse 2C T cell binding to pMHC/ICAM-1 vesicles – MLPCN validation set, flow cytometry, LFA-1/ICAM-1 modulator project, pilot screen (AID 2523;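 active means response below a set limit, under 55% cells CD8-positive and vesicle-bound, and CD8 cells' 90th-percentile brightness under 279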;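 on vesicle binding response: mean PE anti-B7-1 fluorescence of CD8+ cells relative to row control; 100% = QL9-loaded vesicles with DMSO vehicle in the same plate row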); details: 2C mouse CD8+ T cells, at 7 µM, stronger effect = lower value; double positive events: measured here: CD8+/vesicle+ event percentage
[7] = target: Integrin beta-1 (Homo sapiens) + Integrin alpha-4 (Homo sapiens) (UniProt P13612+P05556); assay: alpha4beta1 integrin LIBS antibody binding reduction – U937 cells, HUTS-21 mAb, flow cytometry, validation set, VLA-4 allosteric modulator project, pilot screen (AID 2674;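 active means inhibition above 50%, about 3 SD of the validation set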;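 further: antibody binding induced by the VLA-4 ligand LDV present at three times its Kd; 0% = LDV ligand with antibody and no compound and 100% = antibody without LDV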); details: HUTS-21 LIBS mAb binding, at 6.7 µM, stronger effect = higher value, binding induced by LDV ligand
[8] = calorie-restriction mimetic ROS inhibitors, yeast – validation compound set, pilot screen (AID 2706;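 active means superoxide response below 65% of plate, a cut near 3 SD across the whole screen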;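 further: yeast exposed to compound for one week at 30 degrees C before staining; 100% = mean of all compound wells on the same plate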); details: S. cerevisiae aging, superoxide DHE fluorescence; at 10 µM; stronger effect = lower value
[9] = target: Beta-adrenergic receptor kinase 1 (Homo sapiens) (UniProt P25098); assay: GRK2 binders displacing RNA aptamer, biochemical, validation, human GRK2, bead flow cytometry (AID 488806;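 active means aptamer binding inhibition above 30%, about 3 SD of noise from non-fluorescent compounds; inactive means inhibition at or below 30%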); details: bead-bound GRK2, FAM-aptamer displacement, at 10 µM, stronger effect = higher value
[10] = target: Beta-2 adrenergic receptor (Homo sapiens) (UniProt P07550); assay: agonist-induced loss of surface beta2AR – cell-based, FAP fluorogen, flow cytometry, validation set, pilot screen (AID 504459;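 active means percent response above 42, roughly 3 SD of non-fluorescent test compounds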;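 further: agonist-driven loss of surface beta2AR via internalization measured by FAP dye flow cytometry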); details: Am2.2-beta2AR cells, at 10 µM, stronger effect = higher value
[11] = target: AP-2 complex subunit beta (Homo sapiens) (UniProt P63010); assay: beta-arrestin/AP2 interaction blockers – biochemical, validation set, GST-AP2 beads, flow cytometry, pilot screen (AID 504541;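 active means inhibition above 54%, about 3 SD of non-fluorescent compounds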;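 further: AP2 carries R879A mutation and is captured from E. coli lysate; bead-bound FITC arrestin peptide fluorescence measuring arrestin peptide binding to AP2; 0% = DMSO wells and 100% = excess unlabeled arrestin peptide control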); details: FITC arrestin peptide, at 10 µM, stronger effect = higher value, AP2 beta2 appendage fragment, R879A mutant
[12] = cytosolic pH regulators acting via V-ATPase – S. cerevisiae, pHLuorin, HTS validation (AID 504600; in the data active means response above about 15%;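 further: plate controls were DMSO for no effect and reference compound for full effect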); details: V-ATPase proton transport, at 10 µM, stronger effect = higher value
[13] = system: anti-desmoglein-3 scFv antibody binding to human DSG3; assay: blockers of pathogenic pemphigus antibody–desmoglein-3 binding – biochemical, validation compound set, bead-based, flow cytometry, pilot screen (AID 588368;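 active means binding below the plate cutoff, the plate median minus 3 SD, with a reading above zero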;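 further: signal is the median channel fluorescence of bead-bound GFP antibody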); details: Protein G beads, DSG3-Fc, scFv-GFP binding, at 10 µM, stronger effect = lower value
[14] = Nile Red efflux blockade in pump-expressing yeast – validation compound set, multiplex, phenotypic, pilot screen (AID 588506;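 active means efflux inhibition above 0.42, the validation set average plus 4 SD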;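 further: Nile Red retained in cells so higher fluorescence means more efflux inhibition; 0 = negative control wells and 1 = enniatin B 25 µM full block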); details: S. cerevisiae pump-expressing triplex, Nile Red efflux flow cytometry; at 10 µM; stronger effect = higher value; the pumps come from Candida albicans
[15] = target: ATP-binding cassette sub-family B member 6 (Homo sapiens) (UniProt Q9NP58); assay: blockers of ABCB6-driven porphyrin uptake – K562-ABCB6 cells, flow cytometry, validation set, pilot screen (AID 588550;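 active means inhibition above the screen-wide mean plus 3 SD, about 51%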;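 further: 0% = DMSO wells and 100% = benzethonium chloride 70 µM positive control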); details: K562-ABCB6 porphyrin accumulation, 1 h, at 10 µM, stronger effect = higher value
[16] = AML differentiation inducers, ER-HoxA9 marrow cells – cell-based, GFP/MAC1 double positive, flow cytometry, validation set, primary screen (AID 588685); details: stronger effect = higher value, normalized: vehicle 0, fulvestrant 100;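 further: compound exposure lasts four days before antibody staining and flow analysis; 0% = DMSO wells and 100% = 5 µM fulvestrant positive control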

Beta-2 adrenergic receptor (Homo sapiens), sequence (P07550 whole entry, looked up): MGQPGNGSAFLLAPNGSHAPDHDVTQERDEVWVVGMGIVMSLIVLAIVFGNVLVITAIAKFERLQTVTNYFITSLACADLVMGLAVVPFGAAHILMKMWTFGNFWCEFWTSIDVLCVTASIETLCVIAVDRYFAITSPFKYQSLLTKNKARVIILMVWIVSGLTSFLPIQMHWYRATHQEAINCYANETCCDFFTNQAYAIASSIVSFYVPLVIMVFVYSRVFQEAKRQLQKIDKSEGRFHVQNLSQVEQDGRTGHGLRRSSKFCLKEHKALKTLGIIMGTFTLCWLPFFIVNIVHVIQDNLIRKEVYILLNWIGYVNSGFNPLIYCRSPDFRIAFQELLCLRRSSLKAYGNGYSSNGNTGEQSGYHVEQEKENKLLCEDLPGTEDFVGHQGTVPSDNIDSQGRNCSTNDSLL
Integrin beta-1 (Homo sapiens) + Integrin alpha-4 (Homo sapiens), sequence (P05556 whole entry, looked up): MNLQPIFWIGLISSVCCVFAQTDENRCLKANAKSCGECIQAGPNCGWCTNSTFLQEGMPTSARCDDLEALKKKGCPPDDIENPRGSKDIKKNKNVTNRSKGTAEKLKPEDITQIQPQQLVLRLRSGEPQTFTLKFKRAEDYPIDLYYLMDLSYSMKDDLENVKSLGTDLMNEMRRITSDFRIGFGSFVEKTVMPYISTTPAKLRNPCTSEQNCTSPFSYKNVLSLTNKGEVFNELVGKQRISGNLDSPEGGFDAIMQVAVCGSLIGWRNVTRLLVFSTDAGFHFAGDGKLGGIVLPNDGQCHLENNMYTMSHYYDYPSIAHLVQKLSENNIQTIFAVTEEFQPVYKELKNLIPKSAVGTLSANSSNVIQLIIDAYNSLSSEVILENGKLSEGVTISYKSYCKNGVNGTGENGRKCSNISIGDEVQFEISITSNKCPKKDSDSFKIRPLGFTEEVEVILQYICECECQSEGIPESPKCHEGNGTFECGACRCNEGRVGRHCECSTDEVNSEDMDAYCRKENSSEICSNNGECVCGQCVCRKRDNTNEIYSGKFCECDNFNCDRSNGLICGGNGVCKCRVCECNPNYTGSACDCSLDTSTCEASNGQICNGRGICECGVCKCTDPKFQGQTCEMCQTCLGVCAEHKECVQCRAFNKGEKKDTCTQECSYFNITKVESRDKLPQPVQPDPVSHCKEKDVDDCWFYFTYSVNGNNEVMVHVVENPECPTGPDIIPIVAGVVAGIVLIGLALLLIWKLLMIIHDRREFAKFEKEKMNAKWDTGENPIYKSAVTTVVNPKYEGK
Integrin beta-1 (Homo sapiens) + Integrin alpha-4 (Homo sapiens), sequence (P13612 whole entry, looked up): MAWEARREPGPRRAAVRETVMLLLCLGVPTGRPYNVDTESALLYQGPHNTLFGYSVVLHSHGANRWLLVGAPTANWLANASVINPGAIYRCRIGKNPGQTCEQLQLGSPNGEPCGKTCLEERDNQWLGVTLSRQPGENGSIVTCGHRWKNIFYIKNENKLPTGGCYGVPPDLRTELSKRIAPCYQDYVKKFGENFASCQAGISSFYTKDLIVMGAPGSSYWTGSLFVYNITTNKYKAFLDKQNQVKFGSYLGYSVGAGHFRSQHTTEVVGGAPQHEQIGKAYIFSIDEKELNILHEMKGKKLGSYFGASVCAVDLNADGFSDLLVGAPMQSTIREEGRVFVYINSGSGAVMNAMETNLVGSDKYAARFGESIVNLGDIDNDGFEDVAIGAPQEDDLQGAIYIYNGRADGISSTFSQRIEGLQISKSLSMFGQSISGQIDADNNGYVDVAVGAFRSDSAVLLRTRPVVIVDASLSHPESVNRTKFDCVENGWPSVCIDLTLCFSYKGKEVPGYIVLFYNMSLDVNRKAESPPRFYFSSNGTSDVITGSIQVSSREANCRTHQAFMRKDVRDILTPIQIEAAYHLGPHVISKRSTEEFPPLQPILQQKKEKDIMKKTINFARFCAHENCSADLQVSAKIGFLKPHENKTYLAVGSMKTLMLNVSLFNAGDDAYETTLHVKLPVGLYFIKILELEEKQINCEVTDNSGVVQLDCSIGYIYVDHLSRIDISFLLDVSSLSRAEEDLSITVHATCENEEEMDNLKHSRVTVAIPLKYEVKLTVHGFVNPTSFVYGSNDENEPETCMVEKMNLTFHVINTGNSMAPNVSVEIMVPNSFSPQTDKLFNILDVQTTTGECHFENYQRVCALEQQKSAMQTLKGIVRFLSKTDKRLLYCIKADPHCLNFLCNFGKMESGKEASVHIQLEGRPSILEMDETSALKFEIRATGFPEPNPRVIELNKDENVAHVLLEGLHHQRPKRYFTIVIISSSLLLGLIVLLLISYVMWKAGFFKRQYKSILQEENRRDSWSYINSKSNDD
Beta-adrenergic receptor kinase 1 (Homo sapiens), sequence (P25098 whole entry, looked up): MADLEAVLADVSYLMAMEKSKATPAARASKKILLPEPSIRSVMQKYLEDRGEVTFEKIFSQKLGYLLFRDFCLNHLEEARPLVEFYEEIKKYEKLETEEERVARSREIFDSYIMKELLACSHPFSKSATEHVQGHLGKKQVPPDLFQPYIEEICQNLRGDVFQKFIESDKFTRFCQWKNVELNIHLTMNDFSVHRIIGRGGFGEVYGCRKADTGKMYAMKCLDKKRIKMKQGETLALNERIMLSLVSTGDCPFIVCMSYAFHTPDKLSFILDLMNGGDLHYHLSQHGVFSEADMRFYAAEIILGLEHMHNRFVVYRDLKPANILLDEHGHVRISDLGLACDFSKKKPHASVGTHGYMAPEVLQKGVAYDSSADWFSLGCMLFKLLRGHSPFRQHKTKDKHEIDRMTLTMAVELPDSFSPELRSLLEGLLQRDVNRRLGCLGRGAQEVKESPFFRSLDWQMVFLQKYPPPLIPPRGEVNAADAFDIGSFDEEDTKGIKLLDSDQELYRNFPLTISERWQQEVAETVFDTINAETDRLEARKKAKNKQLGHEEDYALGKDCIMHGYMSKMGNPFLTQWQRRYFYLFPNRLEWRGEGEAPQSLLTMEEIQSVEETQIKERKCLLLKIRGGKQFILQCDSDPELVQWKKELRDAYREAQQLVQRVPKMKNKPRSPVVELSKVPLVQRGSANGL
AP-2 complex subunit beta (Homo sapiens), sequence (P63010 whole entry, looked up, the tested form may be a part, one chain of several): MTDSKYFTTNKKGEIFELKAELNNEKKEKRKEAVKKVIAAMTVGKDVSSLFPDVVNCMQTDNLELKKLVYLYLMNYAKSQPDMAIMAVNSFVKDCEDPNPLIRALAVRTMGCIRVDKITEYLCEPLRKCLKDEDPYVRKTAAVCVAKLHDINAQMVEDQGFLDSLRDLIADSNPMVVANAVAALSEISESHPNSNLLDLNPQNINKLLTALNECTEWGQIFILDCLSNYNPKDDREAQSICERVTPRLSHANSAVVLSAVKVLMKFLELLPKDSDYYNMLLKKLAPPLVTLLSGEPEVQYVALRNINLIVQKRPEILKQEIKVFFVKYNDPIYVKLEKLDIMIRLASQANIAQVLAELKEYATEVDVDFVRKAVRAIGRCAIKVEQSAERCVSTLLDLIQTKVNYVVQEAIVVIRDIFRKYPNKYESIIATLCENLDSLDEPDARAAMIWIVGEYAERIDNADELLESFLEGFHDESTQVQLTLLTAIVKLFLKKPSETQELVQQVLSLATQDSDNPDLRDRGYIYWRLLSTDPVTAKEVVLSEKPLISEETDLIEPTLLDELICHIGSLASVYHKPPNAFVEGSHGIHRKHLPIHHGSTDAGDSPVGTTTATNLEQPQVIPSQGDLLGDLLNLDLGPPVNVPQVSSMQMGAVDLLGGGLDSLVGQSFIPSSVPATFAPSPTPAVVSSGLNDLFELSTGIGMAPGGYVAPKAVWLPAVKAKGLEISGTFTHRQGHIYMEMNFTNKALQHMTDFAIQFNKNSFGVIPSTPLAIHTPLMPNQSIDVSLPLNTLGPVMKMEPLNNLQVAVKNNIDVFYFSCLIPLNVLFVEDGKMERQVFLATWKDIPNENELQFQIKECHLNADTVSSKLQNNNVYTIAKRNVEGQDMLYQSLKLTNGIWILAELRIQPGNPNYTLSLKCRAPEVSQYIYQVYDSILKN
ATP-binding cassette sub-family B member 6 (Homo sapiens), sequence (Q9NP58 whole entry, looked up): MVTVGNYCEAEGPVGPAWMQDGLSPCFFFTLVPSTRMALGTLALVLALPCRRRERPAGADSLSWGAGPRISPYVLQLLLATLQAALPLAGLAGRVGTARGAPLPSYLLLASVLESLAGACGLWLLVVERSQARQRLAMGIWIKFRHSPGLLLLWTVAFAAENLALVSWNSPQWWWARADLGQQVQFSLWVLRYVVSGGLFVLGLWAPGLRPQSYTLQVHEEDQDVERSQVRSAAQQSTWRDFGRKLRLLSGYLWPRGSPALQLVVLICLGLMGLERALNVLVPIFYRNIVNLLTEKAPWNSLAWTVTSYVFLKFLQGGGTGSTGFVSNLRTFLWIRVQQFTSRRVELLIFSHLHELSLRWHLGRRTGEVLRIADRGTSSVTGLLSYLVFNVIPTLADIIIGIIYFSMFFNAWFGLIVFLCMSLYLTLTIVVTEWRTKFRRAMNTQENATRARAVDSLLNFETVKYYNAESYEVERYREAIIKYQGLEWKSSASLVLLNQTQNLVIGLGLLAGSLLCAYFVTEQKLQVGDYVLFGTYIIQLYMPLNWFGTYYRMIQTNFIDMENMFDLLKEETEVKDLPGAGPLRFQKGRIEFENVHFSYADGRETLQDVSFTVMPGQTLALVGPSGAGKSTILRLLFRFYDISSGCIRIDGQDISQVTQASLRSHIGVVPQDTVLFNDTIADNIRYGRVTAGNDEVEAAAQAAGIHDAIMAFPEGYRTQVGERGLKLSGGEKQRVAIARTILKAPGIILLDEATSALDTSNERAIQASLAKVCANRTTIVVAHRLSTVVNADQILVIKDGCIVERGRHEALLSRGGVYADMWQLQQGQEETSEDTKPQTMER

SMILES | percent of DMSO control GFP [1] | GFP response vs DMSO [2] | percent response of DMSO control [3] | GFP response vs DMSO [4] | GFP response, % of DMSO [5] | double positive events [6] [%] | vesicle binding response [6] | inhibition [7] | superoxide response (% of plate) [8] | aptamer binding inhibition [9] | response [10] | inhibition [11] | response [12] | binding (% of control) [13] | efflux inhibition (fraction of control) [14] | inhibition [15] | differentiation response [16]
Cc1cccc(Oc2coc3cc(OC(=O)c4cncc(Br)c4)ccc3c2=O)c1 | 98% (inactive) | 111% (inactive) | 95.8% (inactive) | 126% (inactive) | 100% (inactive) | 64.8 | 224% (inactive) | -4.52% (inactive) | 78.9% (inactive) | 1% (inactive) | 9.93% (inactive) | -11.9% (inactive) | 1.76% (inactive) | 99.1% (inactive) | 0.33 (inactive) | 103% (active) | 10.4% (inactive)
CCc1nc(N)nc(N)c1-c1ccc(Cl)cc1 | 92.2% (inactive) | 112% (inactive) | 102% (inactive) | 70.4% (inactive) | 101% (inactive) | 65.6 | 209% (inactive) | 5.49% (inactive) | 87.5% (inactive) | 0% (inactive) | -2.3% (inactive) | 1.62% (inactive) | 1.08% (inactive) | 137% (inactive) | 0.23 (inactive) | 10% (inactive) | -3.28% (inactive)
COC(=O)c1ccc(C(=O)OC)c(NC(=O)C(C)C)c1 | 97.8% (inactive) | 102% (inactive) | 102% (inactive) | 138% (inactive) | 112% (inactive) | 63.1 | 204% (inactive) | -72.7% (inactive) | 100% (inactive) | 0% (inactive) | -13.3% (inactive) | -9.41% (inactive) | 0.33% (inactive) | 97.1% (inactive) | 0 (inactive) | -3% (inactive) | 0.92% (inactive)
COc1ccccc1/C=C/CN1CCN(Cc2ccc(F)cc2)C(CCO)C1 (stereo not given) | 101% (inactive) | 98.8% (inactive) | 98.2% (inactive) | 91.6% (inactive) | 98.5% (inactive) | 63.2 | 171% (inactive) | -3.18% (inactive) | 92.6% (inactive) | 1% (inactive) | 9.17% (inactive) | -20.3% (inactive) | 0.79% (inactive) | 107% (inactive) | -0.38 (inactive) | 8% (inactive) | -3.4% (inactive)
COc1ccc(C(C)=O)c2c1OCCO2 | 100% (inactive) | 94.1% (inactive) | 91.9% (inactive) | 88.7% (inactive) | 97.2% (inactive) | 65.9 | 891% (inactive) | -2.53% (inactive) | 97.6% (inactive) | 1% (inactive) | 3.38% (inactive) | 14.1% (inactive) | 0.17% (inactive) | 99.5% (inactive) | -0.07 (inactive) | 11% (inactive) | -1.71% (inactive)
